According to PubChem BioAssay (Tox21):
Records with an inconclusive call do not appear. A number with no mark means an inactive call. The source made the active and inactive calls. Unless noted, calls follow the shape of the full dose curve.

experiment: qHTS assay to identify small molecule antagonists of the vitamin D receptor (VDR) signaling pathway - cell viability counter screen (AID 743225; active = well fitted cell-killing curve with a large enough effect in the repeat runs; also: nearly all actives have a fitted effect of over 50% in size); settings: VDR-bla HEK293T viability, CellTiter-Glo luminescence, 16 h; series mostly up to 61 µM
Outline: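 Compounds were pinned onto VDR-bla HEK 293T cells together with 1-alpha,25-dihydroxyvitamin D3 at 3 nM final. After 16 h at 37C and 5% CO2 plus the reporter readout, cell viability was measured by CellTiter-Glo luminescence (30 min, room temperature).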
% is scaled to controls: 0 for no effect and ±100 for the full control effect.

SMILES	outcome	viability change, negative = cytotoxic
CC(C)OC(=O)CCCCC(=O)OC(C)C	inactive	
CC(=O)Nc1ccc(S(=O)(=O)Nc2ccc([N+](=O)[O-])cc2)cc1	inactive	
Cc1ccc(S(=O)(=O)O)c(C)c1	inactive	
CCCCNc1ccc(C(=O)OCCN(C)C)cc1	inactive	
COc1ccc2c(c1)C(=O)N(CCc1ccc(S(=O)(=O)NC(=O)NC3CCCCC3)cc1)C(=O)C2(C)C	inactive	
CC(C)CCCCOC(=O)c1ccccc1C(=O)OCCCCC(C)C	inactive	
C=C(C)C(=O)OCC(C)(C)COC(=O)C(=C)C	inactive	
CC(=O)Nc1cccc(C)c1	inactive	
CC(C)(C)c1nnc(NS(=O)(=O)c2ccc(N)cc2)s1	inactive	
OCCN(CCO)c1cccc(Cl)c1	inactive	
COc1cc2c(cc1OC)[C@@H]1CC(=O)[C@@H](CC(C)C)CN1CC2	inactive	
O=C(c1ccc(O)cc1)c1ccc(O)c(O)c1O	inactive	
CCCCNC1CC(C)(C)NC(C)(C)C1	inactive	
CCO[Si](CCCS)(OCC)OCC	inactive	
CC(CC=O)CCCC(C)(C)O (configuration not stated)	inactive	
CCCCCCOC(=O)CC	inactive	
O=C(O)CCSSCCC(=O)O	inactive	
O=C1CCCC(=O)O1	inactive	

SMILES	outcome	viability change, negative = cytotoxic
CCCCCOC(=O)CCC	inactive	
CCCC/C=C\CCCCCCCCCC=O	inactive	
CCOC(=O)c1ccc(OC(=O)CCCCCN=C(N)N)cc1	inactive	
C=C(C)C(=O)OCc1ccccc1	inactive	
COP(=O)(OC)OC(c1ccc(Cl)cc1)P(=O)(OC)OC (configuration not stated)	inactive	
NS(=O)(=O)c1ccc(NC(=O)CCC(=O)O)cc1	inactive	
CCCCN	inactive	
CCCCCCOc1ccccc1C(N)=O	inactive	
C=C(C)C(=O)OCCN(CC)CC	inactive	
CCCOC(OCCC)OCCC	inactive	
CCOCCOCCOCC	inactive	
CCc1ccc(C=O)cc1	inactive	
C[Si](C)=O		6.84% [at 6.95 µM]
COCCOC(=O)C1=C(C)NC(C)=C(C(=O)OC(C)C)C1c1cccc([N+](=O)[O-])c1 (configuration not stated)	inactive	
O=C(O)Cc1ccc(Cl)cc1Cl	inactive	
CC(CN)CC(C)(C)CCN (configuration not stated)	inactive	
COC(=O)[C@@H]1[C@H]2C[C@H]3c4[nH]c5ccccc5c4CCN3C[C@@H]2CC[C@@H]1O	inactive	
Cc1ccccc1N=O	inactive	

experiment: qHTS assay to identify small molecule agonists of the NFkB signaling pathway (AID 1159509; active = well fitted curve in the direction sought with a large enough effect in the signal ratio in the repeat runs, not every such curve was filed as active; the % refers to the signal ratio); settings: NFkB-bla ME-180 cells, beta-lactamase FRET ratio, 5 h; series mostly up to 61 µM
Outline: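 Readout: FRET fluorescence, 405 nm excitation, 460/530 nm emission; beta-lactamase expression disrupts FRET. Cells: ME-180 stably carrying NF-kB-driven bla reporter. Compound exposure 5 hr, 37 C, 5% CO2.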

SMILES	outcome	activation
CC(C)OC(=O)CCCCC(=O)OC(C)C	inactive	
CC(=O)Nc1ccc(S(=O)(=O)Nc2ccc([N+](=O)[O-])cc2)cc1	inactive	
Cc1ccc(S(=O)(=O)O)c(C)c1	inactive	
CCCCNc1ccc(C(=O)OCCN(C)C)cc1	inactive	
COc1ccc2c(c1)C(=O)N(CCc1ccc(S(=O)(=O)NC(=O)NC3CCCCC3)cc1)C(=O)C2(C)C	inactive	
CCN(C)C(=O)Oc1cccc([C@H](C)N(C)C)c1	inactive	
CC(C)CCCCOC(=O)c1ccccc1C(=O)OCCCCC(C)C	inactive	
C=C(C)C(=O)OCC(C)(C)COC(=O)C(=C)C	inactive	
CC(=O)Nc1cccc(C)c1	inactive	
CC(C)(C)c1nnc(NS(=O)(=O)c2ccc(N)cc2)s1	inactive	
OCCN(CCO)c1cccc(Cl)c1	inactive	
COc1cc2c(cc1OC)[C@@H]1CC(=O)[C@@H](CC(C)C)CN1CC2	inactive	
O=C(c1ccc(O)cc1)c1ccc(O)c(O)c1O	inactive	
CCCCNC1CC(C)(C)NC(C)(C)C1	inactive	
CCO[Si](CCCS)(OCC)OCC	inactive	
CC(CC=O)CCCC(C)(C)O (configuration not stated)	inactive	
CCCCCCOC(=O)CC	inactive	
O=C(O)CCSSCCC(=O)O	inactive	
O=C1CCCC(=O)O1	inactive	

SMILES	outcome	activation
CCCCCOC(=O)CCC	inactive	
CCCC/C=C\CCCCCCCCCC=O	inactive	
CCOC(=O)c1ccc(OC(=O)CCCCCN=C(N)N)cc1	inactive	
C=C(C)C(=O)OCc1ccccc1	inactive	
COP(=O)(OC)OC(c1ccc(Cl)cc1)P(=O)(OC)OC (configuration not stated)	inactive	
NS(=O)(=O)c1ccc(NC(=O)CCC(=O)O)cc1	inactive	
CCCCN	inactive	
CCCCCCOc1ccccc1C(N)=O	inactive	
C=C(C)C(=O)OCCN(CC)CC	inactive	
CCCOC(OCCC)OCCC	inactive	
CCOCCOCCOCC	inactive	
CCc1ccc(C=O)cc1	inactive	
C[Si](C)=O		0.149% [at 6.95 µM]
COCCOC(=O)C1=C(C)NC(C)=C(C(=O)OC(C)C)C1c1cccc([N+](=O)[O-])c1 (configuration not stated)	inactive	
O=C(O)Cc1ccc(Cl)cc1Cl	inactive	
CC(CN)CC(C)(C)CCN (configuration not stated)	inactive	
NNc1nnc(NN)c2ccccc12	inactive	
COC(=O)[C@@H]1[C@H]2C[C@H]3c4[nH]c5ccccc5c4CCN3C[C@@H]2CC[C@@H]1O	inactive	
Cc1ccccc1N=O	inactive	

experiment: qHTS assay to identify small molecule agonists of the NFkB signaling pathway - cell viability counter screen (AID 1159515); settings: NFkB-bla ME-180 viability, CellTiter-Glo luminescence, 5 h; series mostly up to 61 µM; also: nearly all actives have a fitted effect of over 55% in size
Outline: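 Plate 2,000 NFkB-bla ME-180 cells/well; incubate overnight. Add compounds, 5 hr at 37 C. Add FRET substrate, 1.5 hr RT. Add CellTiter-Glo, 30 min RT; read luminescence.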

SMILES	outcome	activity, negative = cytotoxic
CC(C)OC(=O)CCCCC(=O)OC(C)C	inactive	
CC(=O)Nc1ccc(S(=O)(=O)Nc2ccc([N+](=O)[O-])cc2)cc1	inactive	
Cc1ccc(S(=O)(=O)O)c(C)c1	inactive	
CCCCNc1ccc(C(=O)OCCN(C)C)cc1	inactive	
COc1ccc2c(c1)C(=O)N(CCc1ccc(S(=O)(=O)NC(=O)NC3CCCCC3)cc1)C(=O)C2(C)C	inactive	
CCN(C)C(=O)Oc1cccc([C@H](C)N(C)C)c1	inactive	
CC(C)CCCCOC(=O)c1ccccc1C(=O)OCCCCC(C)C	inactive	
C=C(C)C(=O)OCC(C)(C)COC(=O)C(=C)C	inactive	
CC(=O)Nc1cccc(C)c1	inactive	
CC(C)(C)c1nnc(NS(=O)(=O)c2ccc(N)cc2)s1	inactive	
OCCN(CCO)c1cccc(Cl)c1	inactive	
COc1cc2c(cc1OC)[C@@H]1CC(=O)[C@@H](CC(C)C)CN1CC2	inactive	
O=C(c1ccc(O)cc1)c1ccc(O)c(O)c1O	inactive	
CCCCNC1CC(C)(C)NC(C)(C)C1	inactive	
CCO[Si](CCCS)(OCC)OCC	inactive	
CC(CC=O)CCCC(C)(C)O (configuration not stated)	inactive	
CCCCCCOC(=O)CC	inactive	
O=C(O)CCSSCCC(=O)O	inactive	
O=C1CCCC(=O)O1	inactive	

SMILES	outcome	activity, negative = cytotoxic
CCCCCOC(=O)CCC	inactive	
CCCC/C=C\CCCCCCCCCC=O	inactive	
CCOC(=O)c1ccc(OC(=O)CCCCCN=C(N)N)cc1	inactive	
C=C(C)C(=O)OCc1ccccc1	inactive	
COP(=O)(OC)OC(c1ccc(Cl)cc1)P(=O)(OC)OC (configuration not stated)	inactive	
NS(=O)(=O)c1ccc(NC(=O)CCC(=O)O)cc1	inactive	
CCCCN	inactive	
CCCCCCOc1ccccc1C(N)=O	inactive	
C=C(C)C(=O)OCCN(CC)CC	inactive	
CCCOC(OCCC)OCCC	inactive	
CCOCCOCCOCC	inactive	
CCc1ccc(C=O)cc1	inactive	
C[Si](C)=O		10.4% [at 6.95 µM]
COCCOC(=O)C1=C(C)NC(C)=C(C(=O)OC(C)C)C1c1cccc([N+](=O)[O-])c1 (configuration not stated)	inactive	
O=C(O)Cc1ccc(Cl)cc1Cl	inactive	
CC(CN)CC(C)(C)CCN (configuration not stated)	inactive	
NNc1nnc(NN)c2ccccc12	inactive	
COC(=O)[C@@H]1[C@H]2C[C@H]3c4[nH]c5ccccc5c4CCN3C[C@@H]2CC[C@@H]1O	inactive	
Cc1ccccc1N=O	inactive	
